Results filed as inconclusive are left out. Activity calls are given as the source filed them. Unless noted, calls come from the whole dose curve; as a rule, active = well fitted curve in the direction sought with a large enough effect in the repeat runs; inconclusive = weak or mixed curves; inactive = no such curve, though single readings can be large; an effect the other way counts as inactive or inconclusive.
How the values were obtained:
[1] = qHTS assay to identify small molecule agonists of the peroxisome proliferator-activated receptor delta (PPARd) signaling pathway - cell viability counter screen (AID 743211); note: nearly all actives have a fitted effect of over 55% in size
In short: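 PPARd-bla HEK293H cells (3000/well) were pre-incubated 5 h at 37 C, then exposed to compound for 17 h at 37 C. After 2 h with LiveBLAzer substrate, CellTiter-Glo was added to the same wells; luminescence read after 30 min at room temperature.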

[2] = molecular target: Peroxisome proliferator-activated receptor delta (Homo sapiens) (UniProt Q03181); experiment: qHTS assay to identify small molecule agonists of the peroxisome proliferator-activated receptor delta (PPARd) signaling pathway (AID 743212; calls by dose curve)
In short: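 Read-out: beta-lactamase FRET fluorescence after 2 h room-temperature incubation with LiveBLAzer B/G substrate. Cells were HEK293H carrying a UAS-bla reporter for PPARd, treated at 37 C with DMSO-dissolved compounds.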

[3] = qHTS assay to identify small molecule antagonists of the peroxisome proliferator-activated receptor delta (PPARd) signaling pathway - cell viability counter screen (AID 743213); note: nearly all actives have a fitted effect of over 50% in size
In short: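 Luminescence from CellTiter-Glo, added after the bla read and incubated 30 min at room temperature, gives viability of HEK293H PPARd-bla cells exposed to compounds for 17 h at 37 C with 300 nM L165041.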

[4] = molecular target: Peroxisome proliferator-activated receptor delta (Homo sapiens) (UniProt Q03181); experiment: qHTS assay to identify small molecule antagonists of the peroxisome proliferator-activated receptor delta (PPARd) signaling pathway (AID 743215; active = well fitted inhibition curve with a large enough effect in the signal ratio in the repeat runs, not every such curve was filed as active; the % refers to the signal ratio;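 note: cells stimulated with agonist L165041 at 300 nM final during compound exposure; series mostly up to about 62 µM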)
In short: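 Screen format: qHTS, antagonist mode. HEK293H PPARd-bla cells received compound and 300 nM L165041 (final), 17 h, 37 C. Beta-lactamase detected via FRET substrate fluorescence, 2 h, room temperature.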

[5] = qHTS assay to identify small molecule agonists of the farnesoid-X-receptor (FXR) signaling pathway - cell viability counter screen (AID 743218); note: nearly all actives have a fitted effect of over 45% in size
In short: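 Same-well cytotoxicity check on FXR-UAS-bla HEK 293T cells: 5 h attachment, 16 h compound at 37 C, CellTiter-Glo luminescence read at room temperature after 30 min.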

[6] = qHTS assay to identify small molecule antagonists of the farnesoid-X-receptor (FXR) signaling pathway - cell viability counter screen (AID 743221; active = well fitted cell-killing curve with a large enough effect in the repeat runs, not every such curve was filed as active; note: nearly all actives have a fitted effect of over 50% in size)
In short: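 GeneBLAzer FXR-UAS-bla HEK 293T cells, compound plus chenodeoxycholic acid (50 uM final), 16 h at 37 C. CellTiter-Glo added to the same wells after the beta-lactamase read; luminescence read after 30 min at room temperature as viability.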

[7] = molecular target: Bile acid receptor (Homo sapiens) (UniProt Q96RI1); experiment: qHTS assay to identify small molecule antagonists of the farnesoid-X-receptor (FXR) signaling pathway (AID 743217; active = well fitted inhibition curve with a large enough effect in the signal ratio in the repeat runs, not every such curve was filed as active; the % refers to the signal ratio)
In short: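 Quantitative HTS, beta-lactamase reporter format: FXR-UAS-bla HEK 293T cells co-treated 16 h at 37 °C with compounds and 50 uM final chenodeoxycholic acid, then read by B/G FRET fluorescence.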

[8] = molecular target: Bile acid receptor (Homo sapiens) (UniProt Q96RI1); experiment: qHTS assay to identify small molecule agonists of the farnesoid-X-receptor (FXR) signaling pathway (AID 743220; active = well fitted activation curve with a large enough effect in the signal ratio in the repeat runs, not every such curve was filed as active; the % refers to the signal ratio)
In short: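 FXR-UAS-bla HEK 293T cells carrying a UAS-driven beta-lactamase reporter were plated for 5 h at 37C/5% CO2, then exposed to DMSO-dissolved Tox21 10K compounds for 16 h at 37C. A LiveBLAzer B/G FRET substrate was loaded for 2 h at room temperature before fluorescence reading.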

[9] = molecular target: Vitamin D3 receptor (Homo sapiens) (UniProt P11473); experiment: qHTS assay to identify small molecule agonists of the vitamin D receptor (VDR) signaling pathway (AID 743222; calls by dose curve)
In short: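 Using LiveBLAzer B/G FRET detection, agonism was scored in VDR-bla cells exposed overnight (16 h, 37C) to DMSO-dissolved compounds; substrate incubation was 2 h at room temperature.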

[10] = molecular target: Vitamin D3 receptor (Homo sapiens) (UniProt P11473); experiment: qHTS assay to identify small molecule antagonists of the vitamin D receptor (VDR) signaling pathway (AID 743223; active = well fitted inhibition curve with a large enough effect in the signal ratio in the repeat runs, not every such curve was filed as active; the % refers to the signal ratio)
In short: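 VDR-bla cells were treated with compound plus 3 nM final 1alpha,25-dihydroxyvitamin D3 for 16 h at 37C. Beta-lactamase reporter read by B/G FRET substrate fluorescence after 2 h at room temperature. qHTS format.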

Measured: outcome

Sequence of Vitamin D3 receptor (Homo sapiens) (P11473 whole entry, looked up): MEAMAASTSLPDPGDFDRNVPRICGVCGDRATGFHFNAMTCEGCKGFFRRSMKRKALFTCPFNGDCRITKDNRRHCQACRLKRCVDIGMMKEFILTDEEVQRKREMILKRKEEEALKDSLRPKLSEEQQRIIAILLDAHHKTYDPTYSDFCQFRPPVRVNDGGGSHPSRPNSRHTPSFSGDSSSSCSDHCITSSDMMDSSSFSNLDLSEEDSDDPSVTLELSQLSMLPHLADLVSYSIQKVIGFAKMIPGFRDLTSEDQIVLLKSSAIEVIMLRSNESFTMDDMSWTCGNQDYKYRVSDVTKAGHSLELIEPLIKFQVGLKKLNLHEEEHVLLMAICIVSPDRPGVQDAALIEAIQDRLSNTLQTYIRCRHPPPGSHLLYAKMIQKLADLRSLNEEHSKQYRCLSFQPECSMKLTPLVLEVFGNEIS
Sequence of Peroxisome proliferator-activated receptor delta (Homo sapiens) (Q03181 whole entry, looked up): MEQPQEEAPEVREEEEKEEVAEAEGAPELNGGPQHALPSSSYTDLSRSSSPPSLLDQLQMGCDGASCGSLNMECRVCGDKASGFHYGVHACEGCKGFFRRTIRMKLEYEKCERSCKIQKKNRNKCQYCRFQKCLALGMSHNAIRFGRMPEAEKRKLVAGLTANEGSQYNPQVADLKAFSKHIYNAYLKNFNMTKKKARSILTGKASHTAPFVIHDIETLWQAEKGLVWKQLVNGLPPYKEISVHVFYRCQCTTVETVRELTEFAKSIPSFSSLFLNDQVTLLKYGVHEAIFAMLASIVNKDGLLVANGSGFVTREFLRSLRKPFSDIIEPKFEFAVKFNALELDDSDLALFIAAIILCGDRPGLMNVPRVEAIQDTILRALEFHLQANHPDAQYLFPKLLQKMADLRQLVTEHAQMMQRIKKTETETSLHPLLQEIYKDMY
Sequence of Bile acid receptor (Homo sapiens) (Q96RI1 whole entry, looked up): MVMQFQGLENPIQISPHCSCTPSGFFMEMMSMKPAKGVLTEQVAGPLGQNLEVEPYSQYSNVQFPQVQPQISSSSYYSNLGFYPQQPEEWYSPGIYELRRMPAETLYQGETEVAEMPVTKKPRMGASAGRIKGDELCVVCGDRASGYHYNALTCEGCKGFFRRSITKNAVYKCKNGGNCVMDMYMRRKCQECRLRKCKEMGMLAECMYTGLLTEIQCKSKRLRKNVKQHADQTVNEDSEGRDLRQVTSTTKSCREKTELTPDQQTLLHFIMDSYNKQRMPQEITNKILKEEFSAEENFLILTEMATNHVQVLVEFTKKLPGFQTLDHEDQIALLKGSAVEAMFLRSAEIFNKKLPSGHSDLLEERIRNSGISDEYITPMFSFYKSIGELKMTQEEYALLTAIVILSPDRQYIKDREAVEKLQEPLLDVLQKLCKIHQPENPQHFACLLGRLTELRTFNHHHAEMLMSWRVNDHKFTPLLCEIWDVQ

CCOC(=O)CC1(C)OCC(C)O1 (stereo unspecified)
inactive: [1] | [2] | [3] | [4] | [5] | [6]

CCCCSCCCC
inactive: [1] | [2] | [3] | [4] | [5] | [6]

CC12CCC(C1)C(C)(C)C2O (stereo unspecified)
not listed: [6]
inactive: all other assays above

O=[N+]([O-])c1c(Cl)cc(Cl)cc1Cl
not listed: [7] | [8] | [10]
inactive: all other assays above

C#CCN[C@@H]1CCc2ccccc21
inactive: [1] | [2] | [3] | [4] | [5] | [6]

CC1=C(O)C(=O)C(C)O1 (stereo unspecified)
not listed: [5] | [9] | [10]
inactive: all other assays above

O=C(CCCl)NCCc1ccccc1
not listed: [5]
inactive: all other assays above

CC(C)=CCC/C(C)=C/COC=O
inactive: [1] | [2] | [3] | [4] | [5] | [6]

CCCCCc1cccc(=O)o1
not listed: [5] | [10]
inactive: all other assays above

O=C(CN1CCNCC1)NC1CCCCC1
inactive: [1] | [2] | [3] | [4] | [5] | [6]

COCCc1ccccn1
inactive: [1] | [2] | [3] | [4] | [5] | [6]

C/C=C(\C)C(C)=O
inactive: [1] | [2] | [3] | [4] | [5] | [6]

CCCc1ccc(O)cc1
not listed: [5]
inactive: all other assays above

CC1(C)Cc2cccc(N)c2O1
not listed: [5]
inactive: all other assays above

CC(C)CCOC(=O)c1ccccc1
not listed: [7] | [10]
inactive: all other assays above

CCOC(CN1CCN(CC(C)C(=O)c2ccccc2)CC1)c1ccccc1 (stereo unspecified)
inactive: [1] | [2] | [3] | [4] | [5] | [6]

CO/N=C(/C(=O)N[C@@H]1C(=O)N2C(C(=O)[O-])=C(C[n+]3ccn4ncccc43)CS[C@H]12)c1nsc(N)n1
inactive: [1] | [2] | [3] | [4] | [5] | [6]

[O-][n+]1cccc(/C(Cl)=N/OC[C@@H](O)CN2CCCCC2)c1
inactive: [1] | [2] | [3] | [4] | [5] | [6]

C/C=C(\C)C(=O)OCCc1ccccc1
not listed: [5] | [9] | [10]
inactive: all other assays above

COc1cc2c(cc1OC)C(=O)C(CC1CCN(Cc3ccccc3)CC1)C2 (stereo unspecified)
not listed: [7] | [9] | [10]
inactive: all other assays above

Nc1nc(-c2ccccc2)c(Br)c(=O)[nH]1
not listed: [7] | [8] | [10]
inactive: all other assays above

CC(C)OC(=O)OCOP(=O)(CO[C@H](C)Cn1cnc2c(N)ncnc21)OCOC(=O)OC(C)C
not listed: [7] | [8]
inactive: all other assays above

CC/C=C\CCOC(=O)c1ccccc1O
not listed: [7] | [8] | [10]
inactive: all other assays above

CCCSSCCC
not listed: [7] | [8]
inactive: all other assays above

N#CCC(=O)NN
not listed: [7] | [8] | [10]
inactive: all other assays above

CCOc1cccc(N)c1
not listed: [7] | [8] | [10]
inactive: all other assays above

CC(C)NC(=O)c1ccc(C=O)cc1
not listed: [7] | [8]
inactive: all other assays above

O=C1CCC(=O)N1Cl
not listed: [7] | [8]
inactive: all other assays above

ONc1ccccc1
not listed: [7] | [8]
inactive: all other assays above

CC(=O)CC(=O)OC(C)(C)C
not listed: [7] | [8] | [10]
inactive: all other assays above

C[Si]1(C)O[Si](C)(C)O[Si](C)(C)O[Si](C)(C)O[Si](C)(C)O1
not listed: [7] | [8] | [10]
inactive: all other assays above

CC(C)c1ccc(C=O)cc1
not listed: [7] | [8] | [10]
inactive: all other assays above

CC(C)COC(=O)c1ccccc1
inactive: [1] | [2] | [3] | [4] | [5] | [9]

Cn1c(=O)c2c(ncn2CCO)n(C)c1=O
not listed: [7] | [8]
inactive: all other assays above

CCCCCC(C)O (stereo unspecified)
not listed: [7] | [8]
inactive: all other assays above

CC(C)Nc1ccccc1
not listed: [7] | [8]
inactive: all other assays above

C=CCSSCCC
not listed: [7] | [8] | [10]
inactive: all other assays above

OCCN1CCOCC1
inactive: [1] | [2] | [3] | [4] | [6]

CN(C)CCOC(=O)C(c1ccccc1)C1(O)CCCC1 (stereo unspecified)
not listed: [7] | [8]
inactive: all other assays above

Cc1ncc([N+](=O)[O-])n1CC(C)O (stereo unspecified)
not listed: [7] | [8]
inactive: all other assays above

CCCC(=O)Nc1ccc(OCC(O)CNC(C)C)c(C(C)=O)c1 (stereo unspecified)
not listed: [7] | [8] | [10]
inactive: all other assays above

O/N=C/C=N/O
not listed: [7] | [8] | [10]
inactive: all other assays above

CC(C)NCC(O)c1ccc2ccccc2c1 (stereo unspecified)
not listed: [7] | [8]
inactive: all other assays above

NCCOCCN
not listed: [7] | [8]
inactive: all other assays above

Cn1c(=O)c2[nH]c(Br)nc2n(C)c1=O
not listed: [7] | [8]
inactive: all other assays above

COC(C)(OC)OC
not listed: [7] | [8]
inactive: all other assays above

CC1(C)O[C@H]2CC(=O)OC[C@]23[C@H]2CC[C@@]4(C)[C@H](c5ccoc5)OC(=O)[C@H]5O[C@]54[C@]2(C)C(=O)C[C@@H]13
not listed: [7] | [8] | [10]
inactive: all other assays above

C=CCCCC
inactive: [1] | [2] | [3] | [4] | [6]

O=Cc1cc2ccccc2o1
not listed: [7] | [8]
inactive: all other assays above

COC(=O)c1cc(Cl)cc(Cl)c1
not listed: [7] | [8]
inactive: all other assays above

O=C1CCCCO1
not listed: [7] | [8]
inactive: all other assays above

CC(O)COC(C)(C)C (stereo unspecified)
not listed: [7] | [8]
inactive: all other assays above

C/C(CC(C)C)=N\O
not listed: [7] | [8]
inactive: all other assays above

O=C(NCN1CCOCC1)c1cnccn1
not listed: [7] | [8] | [10]
inactive: all other assays above

COC(=O)/C=C\C(=O)O
inactive: [1] | [2] | [3] | [4] | [6]

CC(N)CCCC(C)(C)O (stereo unspecified)
not listed: [7] | [8] | [10]
inactive: all other assays above

CC(=O)OC1CCCCC1C(C)(C)C (stereo unspecified)
not listed: [7] | [8]
inactive: all other assays above

CCOc1ccccc1OCC1CNCCO1 (stereo unspecified)
not listed: [4] | [7] | [8]
inactive: all other assays above

CC(C)=CCC[C@@](C)(O)[C@H]1CC=C(C)CC1
not listed: [5] | [7] | [8]
inactive: all other assays above

O=C(CCCCC(=O)Nc1c(I)cc(I)c(C(=O)O)c1I)Nc1c(I)cc(I)c(C(=O)O)c1I
inactive: [1] | [2] | [3] | [4] | [6] | [9]

CC1=C(C(=O)O)N2C(=O)[C@@H](NC(=O)[C@H](N)C3=CCC=CC3)[C@H]2SC1
inactive: [1] | [2] | [3] | [4] | [6] | [9]

CCO[Si](CC)(OCC)OCC
inactive: [1] | [2] | [3] | [4] | [6] | [9]

CC(=O)CCC1=C(C)CCCC1(C)C
inactive: [1] | [2] | [3] | [4] | [6] | [9]

CC(=O)Nc1ccc(OC(=O)c2ccccc2OC(C)=O)cc1
not listed: [5] | [7] | [8]
inactive: all other assays above

CC1c2ccccc2CN1NC(=O)c1ccc(Cl)c(S(N)(=O)=O)c1 (stereo unspecified)
not listed: [4] | [10]
inactive: all other assays above

C=CCCCCCCCC
inactive: [1] | [2] | [3] | [4] | [6] | [9]
